PubChem BioAssay AID2147 (National Center for Advancing Translational Sciences (NCATS), 2009)
Values joined by “and” are separate entries in the source; they are usually repeats but may differ in a detail not shown here. Equal entries are not always repeated. Hit rate of the full screen: of about 230,000 compounds, about 3,600 (1.6%) were called active. About 15% were inconclusive and are not listed. The call rests on the fitted dose curve; in most records, active means well fitted inhibition curve with a large enough effect (not every such curve was filed as active); inconclusive means small, poorly fitted or top-dose-only effect, or another doubt; inactive means no such curve, though single readings can be large or run the other way. Only a selection was taken, and actives are over-represented in it overall.

Target: Lysine-specific demethylase 4E (Homo sapiens) (UniProt B2RXH2)
Assay: qHTS Assay for Inhibitors of Human Jumonji Domain Containing 2E (JMJD2E)
Conditions: JMJD2E catalytic domain, FDH-coupled NADH fluorescence (FDH is formaldehyde dehydrogenase); series mostly up to 57.1 µM
Further: nearly all actives have a fitted effect of over 50% in size.
Potency means the concentration at half of the fitted maximal effect.

Chain of Lysine-specific demethylase 4E (Homo sapiens) (B2RXH2 1-337 limits assumed): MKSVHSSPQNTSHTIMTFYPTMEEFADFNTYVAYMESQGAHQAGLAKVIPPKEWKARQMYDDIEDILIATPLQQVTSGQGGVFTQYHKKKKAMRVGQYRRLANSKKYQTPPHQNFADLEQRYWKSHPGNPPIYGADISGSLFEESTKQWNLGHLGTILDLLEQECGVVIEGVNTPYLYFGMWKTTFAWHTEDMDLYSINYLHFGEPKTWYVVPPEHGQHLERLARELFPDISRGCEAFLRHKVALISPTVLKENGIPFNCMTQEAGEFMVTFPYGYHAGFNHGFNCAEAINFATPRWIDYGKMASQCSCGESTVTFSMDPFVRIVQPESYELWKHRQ

Potency, active:
O=C(Nc1cc(N2CCOCC2)ncn1)NC1(C(F)(F)F)Oc2ccc(Cl)cc2O1 (configuration not stated) 14.1 µM, N#C/C(=C\c1ccc(O)c(O)c1)C(N)=O 7.08 µM, Nc1ccccc1SC(C[N+](=O)[O-])c1ccccc1 (configuration not stated) 6.31 µM, O=C(NNC(=S)NC(=O)c1cn(-c2ccccc2)nc1-c1ccccc1)c1ccncc1 14.1 µM, CC(C)(C)C(=O)OCc1nc(-c2ccc(O)c(O)c2)cs1 12.6 µM, Cc1nccn1CC(=O)N/N=C/c1ccc(O)c(O)c1 12.6 µM, S=c1[nH]nc(Nc2ccccc2)s1 17.8 µM, CCc1c(C)[nH]c(=S)c(C#N)c1C 20 µM, CCOc1cccc(/C=N/N2C(=O)CSC2=S)c1O 31.6 µM, CNCC(O)c1ccc(O)c(O)c1 (configuration not stated) 20 µM and 14.1 µM, O=c1cc(-c2ccc(O)c(O)c2)oc2cccc(O)c12 20 µM, Oc1cc2c(cc1O)CN(C(=S)NCCc1ccc(Cl)cc1)CCC2 28.2 µM, Cc1ccnc(-n2sc3ccccc3c2=O)n1 12.6 µM

Potency, inactive:
Cc1cc(C)cc(C(=O)NC2C(=O)N3C(C(=O)O)=C(CSc4nnc(C)s4)CSC23)c1 (configuration not stated), Cc1ccc(/C=N/NC(=S)Nc2cccc(S(=O)(=O)N(C)C)c2)o1, O=C(COC(=O)c1ccc[nH]c1=O)Nc1ccc2c(c1)OC(F)(F)O2, O=C(Nc1cn(-c2ccccc2)nc1-c1ccccc1)c1ccccc1, O=C1CSC(=S)N1/N=C/c1ccc(O)c([N+](=O)[O-])c1, Nc1cccc(S(=O)(=O)Nc2ccc(SC(F)F)cc2)c1, NC(=O)C1(C(N)=O)OC1c1ccc(Cl)cc1Cl (configuration not stated), CCN(CC)CCCN=C(N)N, Cc1ccccc1Nc1nnc(C)c(=O)[nH]1, COc1ccc(NS(=O)(=O)c2ccc(O)c(C(=O)OCC(=O)NC3CCCCC3)c2)cc1, Cc1c(Cl)cccc1NC(=S)N(Cc1ccccc1)Cc1cccnc1, COc1ccc(CCC(=O)c2c(O)cc(OC3OC(CO)C(O)C(O)C3O[C@@H]3OC(C)C(O)C(O)C3O)cc2O)cc1O (some centres not stated), Cn1nc(C(F)(F)F)cc1C(=O)O, COc1ccc(CN2C(=O)C(C)S/C2=N/N=C/c2ccco2)cc1 (configuration not stated), Cc1ccc(OCc2n[nH]c(=S)n2-c2ccc(C)cc2)cc1, O=c1ccnc(Nc2ccc(Cl)cc2)[nH]1, Cc1c(CCOC(=O)c2cc([N+](=O)[O-])ccc2Cl)sc[n+]1CCCCS(=O)(=O)[O-], O=C(O)Cc1csc(-c2cccc(Oc3ccccc3)c2)n1, COc1ccc(C2CC(=O)c3c(O)cc(OC4OC(COC5OC(C)C(O)C(O)C5O)C(O)C(O)C4O)cc3O2)cc1O (configuration not stated), c1ccc(-n2cccc2)c(N2CCCCC2)c1, O=C(/C=C/c1ccc(Cl)c([N+](=O)[O-])c1)c1cccnc1, CCOC(=O)C1=C(c2ccccc2)NC(=S)NC1c1ccc(Cl)cc1 (configuration not stated), COC(=O)C1=C(N)Oc2cc(C)[nH]c(=O)c2C1c1ccc(Cl)cc1 (configuration not stated), NC(=O)COc1ccc(NC(=O)c2ccccc2-c2ccccc2)cc1, COCc1c(C(=O)N/N=C/C2CC=CCC2)nnn1-c1nonc1N (configuration not stated), CN1CCN(c2ncc3c(n2)CC(c2ccccc2F)CC3=O)CC1 (configuration not stated), Nc1nc(Nc2ccccc2)nc(NCCO)c1[N+](=O)[O-], COc1cccc(/C=N/Nc2cc(C)nc(-c3ccccc3O)n2)c1O, CC(C)C[C@@H](CC(=O)N[C@@H](CCC(=O)O)CC(=O)O)NC(=O)[C@@H]1CCCC[C@H]1NC(=O)C[C@@H](NC(=O)C[C@H](CO)NC(=O)[C@@H]1CCCC[C@H]1N)C(C)C, COc1ccc(CCNC(=O)C(Sc2ccccn2)c2ccccc2)cc1OC (configuration not stated), Cc1nnc(SC(C(=O)c2ccccc2)c2ccccc2)[nH]c1=O (configuration not stated), O=C(Cn1nnc(N2CCCCC2)n1)c1ccc(Cl)c(Cl)c1, Cc1ccc(C(=O)NCCNC(=O)c2ccccc2)cc1, Cc1ccnc(SCC(N)=O)n1, CCN(CC)S(=O)(=O)c1ccc(N2CCOCC2)c(NC(=O)C2COc3ccccc3O2)c1 (configuration not stated), S=C(NCCc1ccccc1)N1CCCCC1, Fc1ccc(N2CCN(Cc3cnc(Oc4ccc(Br)cc4)s3)CC2)cc1, O=C(CSc1nc(O)c(Cc2ccccc2)c(=O)[nH]1)Nc1nc2c(s1)CCCC2, O=C(Nc1ccc(F)cc1)c1cc2c(s1)CCCC2, CCOc1ccc(-c2nc(N)ncc2-c2ccccc2OC)c(O)c1, Cn1c(C(=O)O)ccc1S(=O)(=O)N(Cc1ccccc1)Cc1ccccc1, C#CCNc1ccc(C(=O)OCC)cc1, CC(C)[C@@H](CC(=O)N[C@@H]1CCNC[C@H]1C(=O)N[C@H](CC(=O)N[C@@H](CCC(=O)O)CC(=O)O)Cc1ccccc1)NC(=O)C[C@H](CO)NC(=O)[C@@H]1CNCC[C@H]1N, Cc1ccc(CN(Cc2cccnc2)C(=S)Nc2cc(Cl)ccc2C)cc1, COc1cc(/C=C2/C(=O)NN(c3ccc(F)cc3)C2=O)cc([N+](=O)[O-])c1O, Nc1ccccc1Sc1ccc(C(F)(F)F)cc1[N+](=O)[O-], O=C(CS(=O)(=O)c1ccc(C(F)(F)F)cn1)NNC(=O)c1ccccc1, CCCCCc1nnc(NC(=O)c2ccc(=O)n(C)n2)s1, O=C(NCC(c1cccs1)N1CCOCC1)c1cc(-c2ccccn2)nc2ccccc12 (configuration not stated), CCn1c(SCC(=O)N/N=C/c2ccncc2)nc2ccccc21, O=c1c(-c2ccc(Cl)cc2)[n+]([O-])c2ccccc2n1OCc1nc2ccccc2[nH]1, Cc1c([N+](=O)[O-])c(N)nn1C, CCOC(=O)N1CCN(c2c(NCCN3CCN(c4ccccc4F)CC3)c(=O)c2=O)CC1, CCOc1ccccc1/C=c1\sc2nc(-c3ccco3)nn2c1=O
